Screening results: PubChem BioAssay, several laboratories
Hits are enriched below; roughly 4.7% of the tested compounds scored in any of these assays.
ADAM10 inh – inhibitors of human ADAM10; actives 0.62% (n = 370,000); AID 720582; inhibition, % at 7 µM; O14672; recombinant ADAM10, EDANS/DABCYL FRET peptide cleavage, 3 h;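 active means inhibition above a per-campaign cutoff equal to the mean of compounds falling between control-based bounds plus 3 SD, cut at about 20% in these data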
proKLK7 act – activators of human kallikrein-7 zymogen; purified proKLK7, EDANS-DABCYL substrate fluorescence; 100% is mature enzyme control, 0% vehicle; activation, % at 7 µM; actives 0.9% (n = 370,000); AID 652039;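 active means activation above the mean of all tested compounds plus 3 SD, computed per campaign excluding outliers beyond control limits, cut at about 13% in these data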
Pemphigus Ab inh – inhibitors of pemphigus antibody binding to human desmoglein-3; P32926; DSG3-coupled beads, scFv-anti-DSG3-GFP binding, flow cytometry; active compounds read low; binding (percent of control), % at 10 µM; actives 0.48% (n = 310,000);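 active means binding more than 3 SD below its plate's average and above zero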;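 further: hits lower antibody fragment binding to DSG3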
ADAM17 inh – ADAM17 inhibition, QFRET primary screen. P78536. recombinant ADAM17, EDANS/DABCYL FRET peptide cleavage. inhibition, % at 6.95 µM. actives 0.83% (n = 370,000). AID 720648;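 active means inhibition above the mean of compounds lying between control limits plus 3 SD, set per campaign, cut at about 8.5% in these data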
Target sequence (P78536 215-824 limits assumed): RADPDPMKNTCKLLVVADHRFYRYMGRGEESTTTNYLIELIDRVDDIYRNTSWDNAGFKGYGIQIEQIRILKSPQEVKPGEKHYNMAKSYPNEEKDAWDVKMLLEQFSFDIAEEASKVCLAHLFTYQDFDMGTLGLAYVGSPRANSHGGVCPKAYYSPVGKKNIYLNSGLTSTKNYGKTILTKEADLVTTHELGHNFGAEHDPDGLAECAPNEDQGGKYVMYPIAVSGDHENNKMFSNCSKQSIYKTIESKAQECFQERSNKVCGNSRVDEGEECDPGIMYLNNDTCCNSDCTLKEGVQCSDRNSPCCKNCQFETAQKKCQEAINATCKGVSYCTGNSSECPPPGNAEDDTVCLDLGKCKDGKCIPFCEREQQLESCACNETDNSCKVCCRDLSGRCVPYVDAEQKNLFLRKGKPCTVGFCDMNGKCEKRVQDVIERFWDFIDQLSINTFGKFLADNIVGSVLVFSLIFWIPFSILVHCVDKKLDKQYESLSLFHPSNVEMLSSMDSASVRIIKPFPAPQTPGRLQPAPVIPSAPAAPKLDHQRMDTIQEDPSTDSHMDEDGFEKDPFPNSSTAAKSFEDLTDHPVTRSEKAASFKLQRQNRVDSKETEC
MPTP inh – permeability transition pore inhibition; inhibition, % at 10 µM; actives 1.4% (n = 360,000); isolated mouse mitochondria, Ca2+ swelling absorbance, 30 min; AID 602449;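 active means inhibition of 50% or more, scaled per plate between neutral and stimulator controls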
rCAG binder – binds r(CAG) RNA repeats. r(CAG) RNA repeat, TO-PRO-1 dye displacement fluorescence. inhibition, % at 3 µM. actives 1.3% (n = 370,000). AID 651821;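 active means inhibition above the plate cutoff, the mean of all test compounds on that plate plus 3 SD, cut at about 35% in these data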;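 further: higher means more dye released from RNA so lower well fluorescence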
proKLK7 act conf – confirmation of human kallikrein-7 zymogen activators | shares compounds with proKLK7 act | purified proKLK7, EDANS-DABCYL substrate fluorescence; scaled: vehicle 0, mature enzyme 100 | activation, % at 7 µM | actives 68% (n = 3,200);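 active means activation, as change over the incubation, above the mean of all tested compounds plus 3 SD, cut at about 13% in these data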
EDANS interfere – counter-screen for kallikrein-7 activators: EDANS-DABCYL optical interference. shares compounds with proKLK7 act. EDANS-DABCYL substrate fluorescence interference, no enzyme, 4 h; solvent 0%, active enzyme control 100%. activation, % at 7 µM. actives 80% (n = 3,200);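 active means activation above the all-compound mean plus 3 SD, ignoring values outside control-based bounds, cut at about 4.8% in these data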;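 further: value is the 4 h activation minus the activation read at time zero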
EDANS interf – counter-screen for kallikrein-7 activators: EDANS-DABCYL interference, dose response. shares compounds with proKLK7 act. EDANS-DABCYL peptide fluorescence interference, no enzyme. EC50, µM. actives 20% (n = 250);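 active means compounds that raise the fluorescence signal in this interference counterscreen, with EC50 at or below 10 µM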;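 further: intact quenched peptide substrate alone read at 355 nm excitation and 520 nm emission; signal is fluorescence gain from T0 to T4 after four hours at room temperature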
Numbers stand for hits.

`CCC(NC(=O)COc1cc2c(c3oc(=O)c(C)c(C)c13)CCC(C)(C)O2)C(=O)O` (centres undefined) gave ADAM10 inh inactive, proKLK7 act 38, Pemphigus Ab inh inactive, ADAM17 inh inactive, MPTP inh inactive, rCAG binder inactive, proKLK7 act conf 73 and EDANS interfere 74.
`Cc1ccc(NC(=O)C(c2ccccc2)C2CCCC2)cc1` (centres undefined) gave ADAM10 inh inactive, proKLK7 act inactive, Pemphigus Ab inh inactive, ADAM17 inh inactive, MPTP inh inactive and rCAG binder inactive.
COc1ccc(N2CCN(CCCNC(=O)CCc3cccc(F)c3)CC2)cc1 was read as ADAM10 inh inactive, proKLK7 act inactive, ADAM17 inh inactive and rCAG binder inactive.
`Cc1c(/C=C(\CC(=O)O)c2nc3ccccc3s2)cc(C#N)n1C` gave ADAM10 inh inactive, proKLK7 act inactive, Pemphigus Ab inh inactive, ADAM17 inh inactive, MPTP inh inactive and rCAG binder inactive.
O=C1c2ccccc2NC(c2ccc(-c3cccs3)o2)N1O (centres undefined) was read as ADAM10 inh inactive, proKLK7 act 18.8, Pemphigus Ab inh inactive, ADAM17 inh inactive, MPTP inh inactive, rCAG binder inactive, proKLK7 act conf inactive and EDANS interfere 7.4.
`O=C(c1nc2nc(-c3cccs3)cc(C(F)(F)F)n2n1)N1CCN(Cc2ccccc2)CC1` gave ADAM10 inh inactive, proKLK7 act 26, Pemphigus Ab inh inactive, ADAM17 inh inactive, MPTP inh inactive, rCAG binder inactive, proKLK7 act conf inactive and EDANS interfere inactive.
Screening COc1ccc(C2CC(=O)Oc3cc(O)cc(O)c32)cc1 (centres undefined) returned ADAM10 inh inactive, proKLK7 act inactive, Pemphigus Ab inh inactive, ADAM17 inh inactive, MPTP inh inactive and rCAG binder inactive.
COc1ccc(-c2coc3cc(O)c(OC)cc3c2=O)cc1 was read as ADAM10 inh inactive, proKLK7 act 13.1, Pemphigus Ab inh inactive, ADAM17 inh inactive, MPTP inh inactive, rCAG binder inactive, proKLK7 act conf 66.7 and EDANS interfere 54.2.
`O=C1CN(C(=O)CSc2nc(-c3ccccc3)cs2)c2ccccc2N1` gave ADAM10 inh inactive, proKLK7 act inactive, ADAM17 inh inactive, MPTP inh inactive and rCAG binder inactive.
Screening CC1CCN(CCCNC(=O)c2cc3c(s2)-c2ccccc2OC3)CC1 returned ADAM10 inh inactive, proKLK7 act 75, Pemphigus Ab inh inactive, ADAM17 inh inactive, MPTP inh inactive, rCAG binder inactive, proKLK7 act conf 74 and EDANS interfere 74.
`Cc1ccc(S(=O)(=O)N2OC(c3ccccc3)C[C@H]2CC=C(c2ccccc2)c2ccccc2)cc1` (some centres undefined) gave ADAM10 inh inactive and ADAM17 inh inactive.
COc1cccc(NC(=O)C2CCCN2C(=O)NC2CCC(C)CC2)c1 (centres undefined) was read as ADAM10 inh inactive, proKLK7 act inactive, ADAM17 inh inactive and rCAG binder inactive.
Screening COc1ccc(-c2cc(=O)oc3cc(OC(=O)C4CCCCC4)c(Cl)cc23)cc1 returned ADAM10 inh inactive, proKLK7 act 64, Pemphigus Ab inh inactive, ADAM17 inh inactive, MPTP inh inactive, rCAG binder inactive, proKLK7 act conf 64, EDANS interfere 37 and EDANS interf inactive.
For CC1=C(C(=O)N(C)C)CC(CC(=O)NCCCCc2ccccc2)C(=O)N1CCCN1CCCC1=O (centres undefined) the results were ADAM10 inh inactive, proKLK7 act inactive, Pemphigus Ab inh inactive, ADAM17 inh inactive, MPTP inh inactive and rCAG binder inactive.
Screening CCCCN(C)Cc1c(O)ccc2c(=O)c(-c3ccccc3OC)coc12 returned ADAM10 inh inactive, proKLK7 act 56, Pemphigus Ab inh inactive, ADAM17 inh inactive, MPTP inh inactive, rCAG binder inactive, proKLK7 act conf 66 and EDANS interfere 74.
Nc1ccc(N=Nc2ccccc2O)c(N)c1 was read as ADAM10 inh inactive, proKLK7 act 40, Pemphigus Ab inh inactive, ADAM17 inh inactive, MPTP inh inactive, rCAG binder inactive, proKLK7 act conf 101 and EDANS interfere 99.
`COc1ccc2ccccc2c1C1NC(=O)c2ccccc2N1` (centres undefined) gave ADAM10 inh inactive, proKLK7 act 16.0, Pemphigus Ab inh inactive, ADAM17 inh inactive, MPTP inh inactive, rCAG binder inactive, proKLK7 act conf inactive and EDANS interfere 6.6.
Screening O=C(NCc1ccncc1)Nc1cccc(Cl)c1 returned ADAM10 inh inactive, proKLK7 act inactive, Pemphigus Ab inh inactive, ADAM17 inh inactive, MPTP inh inactive and rCAG binder inactive.
For Cc1nc2sc(C(=O)NCc3nccs3)c(N)c2c(C)c1Cl the results were ADAM10 inh inactive, proKLK7 act 83.8, ADAM17 inh inactive, rCAG binder inactive, proKLK7 act conf 62.7 and EDANS interfere 67.7.
`Nc1nc2nc(-c3cccs3)cc(C(F)(F)F)n2n1` gave ADAM10 inh inactive, proKLK7 act 82, ADAM17 inh inactive, MPTP inh inactive, rCAG binder inactive, proKLK7 act conf 75 and EDANS interfere 78.
Screening CC(C)CNS(=O)(=O)/C=C/c1ccccc1CCNC(=O)OC(C)(C)C returned ADAM10 inh inactive, proKLK7 act inactive, ADAM17 inh inactive and rCAG binder inactive.
`CCOc1ccc(NC(=O)CN(C)C(=O)Cc2c[nH]c3ccccc23)cc1OCC` gave ADAM10 inh inactive, proKLK7 act inactive, Pemphigus Ab inh inactive, ADAM17 inh inactive, MPTP inh inactive and rCAG binder inactive.
CCN1C(=O)c2cccc3c(S(=O)(=O)NCc4ccccc4)ccc1c23 was read as ADAM10 inh inactive, proKLK7 act 34, Pemphigus Ab inh inactive, ADAM17 inh inactive, MPTP inh inactive, rCAG binder inactive, proKLK7 act conf inactive and EDANS interfere inactive.
